Assay results from the supplement of paper PMC3334620.
The full ranking holds about 33,000 sequences; the median of “E-score (-0.5 to 0.5)” is about -0.054, and the highest 2% start at about 0.35. This excerpt belongs to a sample that is enriched for the highest values.

Each sequence was assayed against T1, Stb5 (UniProt P38699) (assay: PBM E-score (8-mer binding enrichment) (E-score (-0.5 to 0.5)); higher = stronger / more preferred TF binding). Details: protein concentration: 200 nM; construct: GST-full length.
T1 sequence: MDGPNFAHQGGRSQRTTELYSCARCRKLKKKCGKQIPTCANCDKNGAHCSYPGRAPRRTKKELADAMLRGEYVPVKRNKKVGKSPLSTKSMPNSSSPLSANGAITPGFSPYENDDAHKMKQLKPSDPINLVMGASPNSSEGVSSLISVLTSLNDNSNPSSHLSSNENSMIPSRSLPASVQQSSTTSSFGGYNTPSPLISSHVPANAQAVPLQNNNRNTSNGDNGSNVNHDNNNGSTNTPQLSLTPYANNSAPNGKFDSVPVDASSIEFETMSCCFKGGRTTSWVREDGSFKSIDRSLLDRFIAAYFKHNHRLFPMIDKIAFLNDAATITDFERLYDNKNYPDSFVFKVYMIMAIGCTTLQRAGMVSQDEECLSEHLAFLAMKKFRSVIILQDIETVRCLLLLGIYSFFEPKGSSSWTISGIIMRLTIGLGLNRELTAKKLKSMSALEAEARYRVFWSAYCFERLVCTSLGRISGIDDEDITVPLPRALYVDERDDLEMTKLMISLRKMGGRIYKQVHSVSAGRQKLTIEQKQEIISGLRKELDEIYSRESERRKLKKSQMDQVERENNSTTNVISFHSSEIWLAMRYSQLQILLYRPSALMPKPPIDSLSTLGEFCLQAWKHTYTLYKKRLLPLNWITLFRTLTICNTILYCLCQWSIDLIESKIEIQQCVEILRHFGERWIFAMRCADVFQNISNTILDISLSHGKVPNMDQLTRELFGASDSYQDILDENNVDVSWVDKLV
In short: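 Universal all-10-mer Agilent arrays, fresh or stripped once, were converted to double-stranded form by primer extension. GST-tagged yeast transcription factors from PURExpress in vitro transcription/translation, full-length or DNA-binding domain only, were applied at about 100-200 nM and detected with fluorescent anti-GST. After masliner normalisation, the Universal PBM Analysis Suite scored each ungapped eight-base word together with its reverse complement by E-score.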

Sequence	PBM E-score
ACCAAGCA	-0.0711
ATACCGCG	0.33
ACCGGACT	0.376
AATACCGT	0.438
ATCAACGA	0.0713
AGCTCGAA	-0.0836
ACTGGCCG	-0.0443
CCAGACGG	0.179
CCGGCACC	0.278
CACTACTA	-0.117
CTGCTGGC	-0.124
CGGCAGTA	0.4
ACCCCCCT	-0.245
GTCCCTGA	-0.284
GGAGTTAC	0.365
ACGGTGTG	0.288
AGGACCGC	0.397
CAGCGGGG	0.358
CCGCCGAC	0.356
CGCCGCCC	0.352
GATTTGAC	0.0761
AGACTTAC	-0.161
CAGAGGGA	-0.261
ATGTCCCC	0.224
CGTCGGAC	0.38

Sequence	PBM E-score
GACCCCCC	-0.259
AACCGGCA	0.106
AATACCAT	-0.0252
GACGGACC	0.316
AATATTAA	0.0579
AGTCTGGG	-0.291
CCTTCCCG	-0.125
TAAATCTA	-0.0639
CCCCGACA	0.412
AACCGCTA	0.0216
AGTGTTTA	-0.0504
AGCCCCGA	0.397
CTCGGGGA	0.0793
ACCGTCGC	0.332
ACGCGGTA	0.215
TAGATTGA	0.0223
AGTCTGGA	0.00288
GGGTACTA	-0.0611
ATAACACA	-0.107
AGGGAGTA	-0.109
ACTCGGTA	-0.00538
CGCAATAC	-0.0062
GCCGGAAA	0.187
TGCCAGAA	-0.307
ATATATCA	0.0402

Sequence	PBM E-score
ACGGCGTG	0.208
GGTCGGTA	0.319
CACCGTCC	0.407
ACGCTGGC	-0.0211
GAAACCCA	0.0284
GGCGGAAC	0.25
GGACTTAC	0.358
CACCGTAC	0.213
AACGGCAG	0.107
CCGTGAGC	0.196
CAGCACTG	-0.172
GAGACCGA	0.257
ACGGGGCA	0.159
CATACTGG	-0.062
GTAGGCAA	-0.246
GAGTTCGC	0.0473
TGCTGCAA	-0.177
CCAGGAGG	-0.238
ATCAAGGA	-0.12
CATCACCG	0.251
AAGTCCTC	-0.066
AACATCCG	0.359
ATAGCCAC	-0.171
AAACAGAG	-0.197
ATAGAGTG	-0.054

Sequence	PBM E-score
GAGCCCGA	0.264
CCGTATCA	0.145
AGACCCGA	0.287
CGGACACA	0.356
GATCGGAC	0.415
TAGTCCGA	0.309
CACGCCGG	0.268
ACGCGGCA	0.189
GCATAAGC	0.0731
CACACCGG	0.327
ACTCTTTG	-0.24
CGGCGTCA	0.384
CCTCTGAG	-0.141
CGGGACTA	0.451
GACCATCA	0.0409
ACCGCCGC	0.383
ATTGCATA	-0.0781
ACGCCGAC	0.435
GCAAAAGA	-0.0404
AACGAGGC	-0.168
AGGAGGTA	-0.0118
GTCGTTAA	-0.0792
CCCACAGC	-0.146
CCCAAGGA	-0.0196
